Experimental data from PubChem BioAssay (Tox21).
Results filed as inconclusive are left out. A call without a number means that no potency is given here. Calls of active or inactive are those of the source. Unless noted, calls follow the shape of the dose curve; as a rule, active = well fitted curve in the direction sought with a large enough effect in the repeat runs; inconclusive = weak or mixed curves; inactive = no such curve, though single readings can be large; an effect the other way counts as inactive or inconclusive.

Assays:
[1] = qHTS assay to identify small molecule antagonists of the glucocorticoid receptor (GR) signaling pathway - cell viability counter screen (AID 720693); also: nearly all actives have a fitted effect of over 55% in size
[2] = qHTS assay for identifying genotoxic compounds that show differential cytotoxicity against isogenic chicken DT40 cell lines with known DNA damage response pathways - wild type cell line (AID 743012); also: nearly all actives have a fitted effect of over 60% in size; also: potency is read from the fitted curve at half-maximal effect
Procedure, shortened: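 300 wt DT40 cells/well; cpd (DMSO) pintool-transferred after ~0.5 h at 37 C/5% CO2; 40 h incubation; CellTiter-Glo added, 30 min RT; luminescence read.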

[3] = qHTS assay for identifying genotoxic compounds that show differential cytotoxicity against isogenic chicken DT40 cell lines with known DNA damage response pathways - Rev3 mutant cell line (AID 743014); also: nearly all actives have a fitted effect of over 55% in size; also: potency is read from the fitted curve at half-maximal effect
[4] = qHTS assay for identifying genotoxic compounds that show differential cytotoxicity against isogenic chicken DT40 cell lines with known DNA damage response pathways - Rad54/Ku70 mutant cell line (AID 743015); also: nearly all actives have a fitted effect of over 60% in size; also: potency is read from the fitted curve at half-maximal effect
[5] = qHTS assay to identify small molecule antagonists of the androgen receptor (AR) signaling pathway - cell viability counter screen (AID 743033; also: nearly all actives have a fitted effect of over 45% in size)
[6] = qHTS assay to identify small molecule antagonists of the androgen receptor (AR) signaling pathway using the MDA cell line - cell viability counter screen (AID 743041; also: nearly all actives have a fitted effect of over 45% in size)
Procedure, shortened: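 Compound exposure lasted 16 h at 37C in MDA-kb2 AR-luc cells stimulated with R1881. Protease-based CellTiter-Fluor reagent was applied for the final 30 min and fluorescence measured.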

[7] = qHTS assay to identify small molecule antagonists of the thyroid receptor (TR) signaling pathway (AID 743065); also: nearly all actives have a fitted effect of over 55% in size; also: potency is read from the fitted curve at half-maximal effect
Procedure, shortened: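 GH3.TRE-Luc rat pituitary cells (two TREs driving luciferase) were dosed with compound, then stimulated with 1 nM T3 (final) for 23.5 h at 37 C. ONE-Glo luminescence was the read-out, with CellTiter-Fluor fluorescence as the cytotoxicity counter-screen.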

[8] = tested on: thyroid hormone receptor (rat, GH3 cells); assay: qHTS assay to identify small molecule agonists of the thyroid receptor (TR) signaling pathway (AID 743066; calls by dose curve)
[9] = qHTS assay to identify small molecule antagonists of the estrogen receptor alpha (ER-alpha) signaling pathway - cell viability counter screen (AID 743074; calls by dose curve; also: nearly all actives have a fitted effect of over 45% in size)
[10] = qHTS assay to identify small molecule antagonists of the estrogen receptor alpha (ER-alpha) signaling pathway using the BG1 cell line - cell viability counter screen (AID 743081);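 also: compound given together with 17beta-estradiol as the ER stimulus; series mostly up to about 70 µM; nearly all actives have a fitted effect of over 45% in size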
Aromatase (Homo sapiens) = Aromatase (Homo sapiens) (UniProt P11511); assay: qHTS assay to identify aromatase inhibitors (AID 743083); also: nearly all actives have a fitted effect of over 55% in size; also: potency is read from the fitted curve at half-maximal effect
[11] = qHTS assay to identify aromatase inhibitors - cell viability counter screen (AID 743084); also: potency is read from the fitted curve at half-maximal effect
[12] = target: Estrogen receptor (Homo sapiens) (UniProt P03372); assay: qHTS assay to identify small molecule antagonists of the estrogen receptor alpha (ER-alpha) signaling pathway (AID 743069; active = well fitted curve in the direction sought with a large enough effect in the signal ratio in the repeat runs, not every such curve was filed as active; the % refers to the signal ratio)
Procedure, shortened: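 In this cell-based reporter format, GripTite HEK293 cells harbouring ER-alpha-UAS-bla were grown overnight with 2% charcoal-stripped FBS, dosed with DMSO-dissolved compounds, then challenged with 17beta-estradiol. After 18 hr at 37C, beta-lactamase activity was detected by FRET fluorescence.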

[13] = target: Estrogen receptor (Homo sapiens) (UniProt P03372); assay: qHTS assay to identify small molecule agonists of the estrogen receptor alpha (ER-alpha) signaling pathway (AID 743075; calls by dose curve)
[14] = target: Estrogen receptor (Homo sapiens) (UniProt P03372); assay: qHTS assay to identify small molecule agonists of the estrogen receptor alpha (ER-alpha) signaling pathway using the BG1 cell line (AID 743079); also: nearly all actives have a fitted effect of over 20% in size; also: potency is read from the fitted curve at half-maximal effect
[15] = qHTS assay to identify small molecule antagonists of the estrogen receptor alpha (ER-alpha) signaling pathway using the BG1 cell line (AID 743080; calls by dose curve;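 also: BG1 cells stimulated with 17beta-estradiol alongside compound; nearly all actives have a fitted effect of over 25% in size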; also: potency is read from the fitted curve at half-maximal effect)
Procedure, shortened: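 Luciferase inhibition measured with ONE-Glo after 30 min at RT in BG1Luc4E2 cells given test compounds and 17beta-estradiol for 21.5 h at 37 C; CellTiter-Fluor viability read in the same wells beforehand.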

[16] = qHTS assay to identify small molecule antagonists of the thyroid receptor (TR) signaling pathway - cell viability counter screen (AID 743064); also: nearly all actives have a fitted effect of over 50% in size; also: potency is read from the fitted curve at half-maximal effect
Procedure, shortened: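 Viability of T3-stimulated (1 nM final) GH3.TRE-Luc cells is measured by CellTiter-Fluor fluorescence after 23.5 h compound exposure at 37 °C plus 30 min reagent incubation.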

[17] = target: Androgen receptor (Homo sapiens) (UniProt P10275); assay: qHTS assay to identify small molecule agonists of the androgen receptor (AR) signaling pathway (AID 743036; active = well fitted activation curve with a large enough effect in the signal ratio in the repeat runs, with a control signal flat, not every such curve was filed as active; the % refers to the signal ratio)
Procedure, shortened: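 Screening used 2,000 AR-bla HEK293 cells per well, treated 16 h at 37C with test compounds in DMSO alongside positive and DMSO-only controls; beta-lactamase activity was then read by LiveBLAzer B/G FRET fluorescence after 2 h at room temperature.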

[18] = target: Androgen receptor (Homo sapiens) (UniProt P10275); assay: qHTS assay to identify small molecule agonists of the androgen receptor (AR) signaling pathway using the MDA cell line (AID 743040; also: nearly all actives have a fitted effect of over 20% in size)
Procedure, shortened: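 Testing was done with the MDA-kb2 AR-luc line, a human breast carcinoma stably transfected with MMTV-luciferase containing AR and GR response elements. Cells were exposed 16 h at 37C before ONE-Glo luminescence detection.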

[19] = target: Androgen receptor (Homo sapiens) (UniProt P10275); assay: qHTS assay to identify small molecule antagonists of the androgen receptor (AR) signaling pathway using the MDA cell line (AID 743042; also: nearly all actives have a fitted effect of over 55% in size)
Procedure, shortened: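 MDA-kb2 breast carcinoma cells carrying MMTV-luciferase (AR/GR responsive) were co-treated with compounds and the agonist R1881 for 16 h at 37C. Inhibition read as ONE-Glo luminescence; CellTiter-Fluor fluorescence measured in parallel for cytotoxicity.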

Androgen receptor (Homo sapiens), sequence (P10275 whole entry, looked up): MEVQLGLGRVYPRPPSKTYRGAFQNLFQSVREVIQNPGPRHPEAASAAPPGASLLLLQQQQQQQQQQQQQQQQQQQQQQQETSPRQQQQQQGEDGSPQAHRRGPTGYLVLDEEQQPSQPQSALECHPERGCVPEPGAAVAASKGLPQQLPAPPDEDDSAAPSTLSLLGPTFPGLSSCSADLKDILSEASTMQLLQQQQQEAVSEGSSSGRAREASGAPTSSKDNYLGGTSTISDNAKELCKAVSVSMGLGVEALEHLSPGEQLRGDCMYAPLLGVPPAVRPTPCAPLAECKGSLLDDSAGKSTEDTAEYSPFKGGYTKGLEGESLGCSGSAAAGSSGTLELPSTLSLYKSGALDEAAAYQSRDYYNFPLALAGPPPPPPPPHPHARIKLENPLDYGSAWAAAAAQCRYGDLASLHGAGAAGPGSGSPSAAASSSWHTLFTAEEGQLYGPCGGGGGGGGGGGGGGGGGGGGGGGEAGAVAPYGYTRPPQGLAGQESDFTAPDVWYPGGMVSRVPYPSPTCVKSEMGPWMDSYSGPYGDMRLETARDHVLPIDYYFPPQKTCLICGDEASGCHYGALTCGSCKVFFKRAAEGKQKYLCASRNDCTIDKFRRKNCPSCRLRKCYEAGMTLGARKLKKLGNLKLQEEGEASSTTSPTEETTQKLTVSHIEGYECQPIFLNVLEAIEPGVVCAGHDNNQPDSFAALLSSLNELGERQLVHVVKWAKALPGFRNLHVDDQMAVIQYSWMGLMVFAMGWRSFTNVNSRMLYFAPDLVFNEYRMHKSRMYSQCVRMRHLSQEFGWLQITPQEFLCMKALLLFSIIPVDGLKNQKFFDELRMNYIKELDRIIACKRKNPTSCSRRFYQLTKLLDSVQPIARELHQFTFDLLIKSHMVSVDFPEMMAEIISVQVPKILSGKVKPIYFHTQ
Aromatase (Homo sapiens), sequence (P11511 whole entry, looked up): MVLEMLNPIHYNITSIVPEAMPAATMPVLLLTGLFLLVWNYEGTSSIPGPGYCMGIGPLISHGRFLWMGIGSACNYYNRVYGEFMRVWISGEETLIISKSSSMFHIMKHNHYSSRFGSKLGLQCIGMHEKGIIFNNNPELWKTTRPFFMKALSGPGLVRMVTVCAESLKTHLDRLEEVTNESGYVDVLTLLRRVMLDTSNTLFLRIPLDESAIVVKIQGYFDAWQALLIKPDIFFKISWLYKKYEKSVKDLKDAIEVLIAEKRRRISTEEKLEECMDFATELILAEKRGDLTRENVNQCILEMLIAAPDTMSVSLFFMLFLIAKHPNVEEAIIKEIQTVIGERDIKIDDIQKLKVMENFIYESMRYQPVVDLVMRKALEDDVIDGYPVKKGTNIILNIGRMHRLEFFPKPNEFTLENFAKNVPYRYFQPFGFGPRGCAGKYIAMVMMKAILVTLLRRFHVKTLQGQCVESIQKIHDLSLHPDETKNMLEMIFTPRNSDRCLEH
Estrogen receptor (Homo sapiens), sequence (P03372 whole entry, looked up): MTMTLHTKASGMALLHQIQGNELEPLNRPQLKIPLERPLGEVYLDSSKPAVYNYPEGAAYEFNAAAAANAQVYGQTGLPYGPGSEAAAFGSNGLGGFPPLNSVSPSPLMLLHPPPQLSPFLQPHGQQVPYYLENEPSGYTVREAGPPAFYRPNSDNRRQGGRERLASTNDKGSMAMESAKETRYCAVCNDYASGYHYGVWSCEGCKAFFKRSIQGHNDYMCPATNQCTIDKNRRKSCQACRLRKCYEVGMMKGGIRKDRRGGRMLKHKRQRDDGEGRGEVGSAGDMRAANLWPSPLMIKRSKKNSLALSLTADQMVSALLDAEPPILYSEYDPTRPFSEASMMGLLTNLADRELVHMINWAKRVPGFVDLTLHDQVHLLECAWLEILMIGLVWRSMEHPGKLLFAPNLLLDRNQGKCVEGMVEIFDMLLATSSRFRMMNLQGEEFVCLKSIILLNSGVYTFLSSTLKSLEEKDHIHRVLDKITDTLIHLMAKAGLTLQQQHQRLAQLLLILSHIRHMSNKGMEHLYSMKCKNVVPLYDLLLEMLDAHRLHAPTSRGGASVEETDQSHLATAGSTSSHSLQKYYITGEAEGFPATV

Row | Structure (SMILES) | Potency [1] | Potency [2] | Potency [3] | Potency [4] | Potency [5] | Potency [6] | Potency [7] | Potency [8] | Potency [9] | Potency [10] | Potency (Aromatase (Homo sapiens)) | Potency [11] | Potency [12] | Potency [13] | Potency [14] | Potency [15] | Potency [16] | outcome [17] | Potency [18] | Potency [19]
1 | COc1ccc(/C=C/C(=O)c2ccc(OC)cc2OC)cc1 | inactive | 10.6 µM (active) | 16.8 µM (active) | 18.8 µM (active) | inactive | inactive | 26.6 µM (active) | inactive | inactive | inactive | inactive | inactive |  |  |  |  |  |  |  | 
2 | CCCC(=O)OC(=O)CCC | inactive | inactive | inactive | inactive | inactive | inactive | inactive | inactive |  | inactive | inactive | inactive |  |  |  |  |  |  |  | 
3 | Cc1ccc(NC(=O)N(C)C)cc1NC(=O)N(C)C | inactive | inactive | inactive | inactive | inactive | inactive | inactive | inactive | inactive | inactive | inactive | inactive | inactive | inactive | inactive | inactive |  |  |  | 
4 | CC12CC3CC(C)(C1)CC(N)(C3)C2 | inactive | 26.6 µM (active) | 29.8 µM (active) | 29.8 µM (active) | inactive |  | 29.8 µM (active) |  |  | inactive | inactive | inactive | inactive | inactive | inactive | inactive | 29.8 µM (active) |  |  | 
5 | COc1ccc(C(=O)NCc2ccc(OCCN(C)C)cc2)cc1OC | inactive | inactive | inactive | inactive | inactive | inactive | inactive | inactive | inactive | inactive | inactive | inactive | inactive | inactive | inactive |  |  |  |  | 
6 | COc1ccc(-n2nc(C(F)F)cc2-c2ccc(S(C)=O)cc2)cc1 (stereo not drawn) | inactive | 61.1 µM (active) | 30.6 µM (active) | 54.5 µM (active) | inactive | inactive |  | inactive | inactive | inactive | inactive |  |  | inactive | inactive |  | inactive |  |  | 
7 | O=[N+]([O-])C1(Br)COCOC1 | inactive | 12.2 µM (active) | 21.7 µM (active) | 21.7 µM (active) |  | inactive | 15.4 µM (active) |  | inactive | inactive | 30.6 µM (active) | 43.3 µM (active) | inactive | inactive | inactive | 96.9 µM (active) | 17.2 µM (active) |  |  | 
8 | CCN(CC)CCOc1ccccc1C(=O)CCc1ccccc1 | inactive | 11.9 µM (active) | 26.6 µM (active) | 26.6 µM (active) |  | inactive | 26.6 µM (active) | inactive | inactive | inactive | inactive | inactive | inactive | inactive | inactive | inactive |  |  |  | 
9 | Nc1ccc(NC(=O)c2ccc(N)cc2)cc1 | inactive | inactive | inactive |  | inactive | inactive | inactive | inactive | inactive | inactive |  | 54.5 µM (active) | inactive | inactive | inactive | inactive | inactive | inactive | inactive | inactive
10 | CC1CCCO1 (stereo not drawn) | inactive | inactive | inactive | inactive | inactive | inactive | inactive | inactive | inactive | inactive | inactive | inactive |  |  |  |  | inactive |  |  | 
11 | Cc1cc(CCC(=O)OCCOCCOCCOC(=O)CCc2cc(C)c(O)c(C(C)(C)C)c2)cc(C(C)(C)C)c1O | inactive | 26.6 µM (active) | 26.6 µM (active) | 23.7 µM (active) |  | inactive |  | inactive | inactive | inactive | inactive | inactive |  |  |  |  | inactive |  |  | 
12 | CN=C(N)NC(=O)Nc1c(C)cccc1C | inactive | inactive | inactive | inactive | inactive | inactive |  |  | inactive |  | inactive | inactive | inactive | inactive | inactive | inactive |  |  |  | 
13 | CC(=O)C(C)=O | inactive | inactive | inactive | inactive | inactive | inactive | inactive | inactive | inactive | inactive | inactive | inactive |  |  |  |  | inactive |  |  | 
14 | CCCOC(=O)c1c(Cl)c(Cl)c(Cl)c(Cl)c1C(=O)OCCC | inactive | 54.5 µM (active) | 61.1 µM (active) | 61.1 µM (active) |  |  |  | inactive | inactive | inactive |  | inactive |  |  |  |  | inactive |  |  | 
15 | COc1ccc(C2C(=O)c3ccccc3C2=O)cc1 | inactive | inactive | inactive | inactive | inactive | inactive | inactive | inactive | inactive | inactive | inactive | inactive | inactive | inactive | 23.7 µM (active) | inactive |  |  |  | 
16 | CCCCCCCCCCCCCC(=O)OCC(O)CO (stereo not drawn) | inactive | inactive |  | 43.3 µM (active) | inactive | inactive |  | inactive | inactive | inactive | inactive | inactive |  |  |  |  | inactive | inactive | inactive | inactive
17 | CC(=O)C(=O)CC(C)C | inactive | inactive |  | inactive | inactive | inactive | inactive | inactive | inactive | inactive | inactive | inactive | inactive | inactive | 34.2 µM (active) | inactive | inactive |  |  | 
18 | CCN(CC)C(=O)/C(C#N)=C/c1cc(O)c(O)c([N+](=O)[O-])c1 | inactive | inactive |  | inactive | inactive | inactive | inactive | inactive | inactive | inactive | inactive |  | inactive | inactive | inactive | inactive | inactive |  | inactive | inactive
19 | COC1CCC=CO1 (stereo not drawn) | inactive | inactive |  | inactive | inactive | inactive | inactive | inactive | inactive | inactive | inactive |  | inactive |  | inactive | inactive | inactive |  |  | 
20 | CC1CCc2nccnc21 (stereo not drawn) | inactive | inactive |  | 54.5 µM (active) | inactive | inactive | inactive | inactive | inactive | inactive | inactive | inactive | inactive | inactive | inactive | inactive | inactive |  |  | 
21 | CCCCCCC(O)CCOC(C)=O (stereo not drawn) | inactive | inactive |  | inactive | inactive | inactive | inactive | inactive | inactive | inactive | inactive | inactive | inactive | inactive | inactive | inactive | inactive |  |  | 
22 | Cc1ccc(Nc2c(F)cccc2Cl)c(CC(=O)O)c1 | inactive | inactive |  | inactive | inactive | inactive | inactive | inactive | inactive | inactive | inactive | inactive | inactive | inactive | inactive | inactive | inactive |  |  | 
23 | O=C1[C@@H]2[C@H]3CC[C@H](C3)[C@@H]2C(=O)N1CCCCN1CCN(c2ncccn2)CC1 | inactive | inactive | inactive |  | inactive | inactive |  |  | inactive | inactive | inactive | inactive | inactive | inactive | inactive | inactive |  |  |  | 
24 | c1ccc(CCCc2ccncc2)cc1 | inactive | inactive |  | inactive | inactive | inactive | inactive | inactive | inactive | inactive | 30.6 µM (active) | inactive | inactive | inactive | inactive | inactive | inactive |  |  | 
25 | CCSC(=O)N(CC)CC | inactive | inactive |  | inactive | inactive | inactive | inactive | inactive | inactive | inactive | inactive | inactive | inactive | inactive | inactive | inactive | inactive |  |  | 
